From PubChem BioAssay come the findings set out here.

“And” between values parts separate entries of the source, which are not always exact repeats. Identical values can stand only once. Inconclusive results are not listed. The source made the active and inactive calls.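 Rule for the calls, unless noted: active = normalized viability below 100% at a tested concentration; inactive = the rest.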

As usually defined, the AC50 is the concentration giving half of the maximal activity seen. One may read the viability as a read-out of living cells in per cent, often relative to untreated cells. For orientation: IC50 means the concentration at which inhibition is half-maximal.

Assay [1] can be described thus: growth inhibition of DIPG glioma cells, dose response, cell-based, SU-DIPG-XVII, MIPE5.0, CellTiter-Glo, qHTS (AID 1347060; cut-off not given, nearly all actives have AC50 up to about 26 µM;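 for AC50: cells exposed to compound for 48 hours before viability readout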). To be noted: SU-DIPG-XVII viability, CellTiter-Glo ATP luminescence. Background: In ATP-based viability assays light output follows the ATP content of the culture.
Assay [2] in a line: growth inhibition of DIPG glioma cells, dose response, cell-based, SU-DIPG-XIII, MIPE4.0, CellTiter-Glo, qHTS (AID 1347061; cut-off not given, nearly all actives have AC50 up to about 37 µM;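 note: cells exposed to compound for 48 hours before readout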). To be noted: SU-DIPG-XIII viability, CellTiter-Glo ATP luminescence.
Assay [3] is described as follows: growth inhibition of DIPG glioma cells, dose response, cell-based, JHH-DIPG-1, MIPE4.0, CellTiter-Glo, qHTS (AID 1347062; cut-off not given, nearly all actives have AC50 up to about 27 µM;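 for AC50: cells exposed to compound for two days before readout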). To be noted: JHH-DIPG-1 viability, CellTiter-Glo ATP luminescence.
The nature of assay [4]: growth inhibition of DIPG glioma cells, dose response, cell-based, SU-DIPG-IV, MIPE4.0, CellTiter-Glo, qHTS (AID 1347063; cut-off not given, nearly all actives have AC50 up to about 30 µM;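 note: compound exposure lasted 48 hours before the viability readout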). To be noted: SU-DIPG-IV viability, CellTiter-Glo ATP luminescence.
A short description of assay [5]: growth inhibition of DIPG glioma cells, dose response, cell-based, SU-DIPG-XIII, MIPE5.0, CellTiter-Glo, qHTS (AID 1347064; cut-off not given, nearly all actives have AC50 up to about 23 µM;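 for AC50: cells exposed to compound for 48 hours before the viability read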). To be noted: SU-DIPG-XIII viability, CellTiter-Glo ATP luminescence.
Assay [6] can be described thus: viability loss in pontine glioma line – cell-based, SU-DIPG-XXV, MIPE5.0, CellTiter-Glo, qHTS, dose response (AID 1347065; cut-off not given, nearly all actives have AC50 up to about 26 µM;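 note: cells exposed to compound for 48 hours before ATP readout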). The conditions noted are these: CellTiter-Glo ATP luminescence.
Assay [7] in a line: SU-DIPG-VI glioma cell viability, MIPE4.0 library, CellTiter-Glo luminescence, qHTS (AID 1347066; cut-off not given, nearly all actives have AC50 up to about 30 µM;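 note: cells exposed to compound for 48 hours before readout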). The conditions noted are these: CellTiter-Glo ATP luminescence.
The nature of assay [8]: JHH-DIPG-1 glioma cell viability, MIPE5.0 library, CellTiter-Glo luminescence, qHTS (AID 1347067; cut-off not given, nearly all actives have AC50 up to about 26 µM;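 note: cells exposed to compound for 48 hours before readout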). To be noted: JHH-DIPG-1 glioma viability, CellTiter-Glo ATP luminescence.
A short description of assay [9]: SU-DIPG-XXV glioma cell viability, MIPE5.0 library, qHTS (AID 1347068; cut-off not given, nearly all actives have IC50 up to about 30 µM;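 for IC50: cells exposed to compound for 48 hours before viability readout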).
Assay [10] in a line: ovarian cancer cell viability with rucaparib, profiling panel, oncology-focused library, rucaparib conditional (AID 1508598). To be noted: patient-derived ovarian cancer cells, CellTiter-Glo viability, 144 h, stronger effect = lower value.
Assay [11] is described as follows: sensitizers of A549 cells to miR-34 induction, primary screen, imaging, A549 dox-inducible miR-34, nuclei and caspase counts (AID 1347080;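 active = compounds whose cell count with miR-34 switched on is under 0.7 times the count with it off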). To be noted: A549 miR-34 inducible, Hoechst nuclei count, 48 h.
Assay [12] in a line: survival rescue of mitochondrial mutant cells in low glucose, primary screen, MELAS cybrids, Rieske KO mouse fibroblasts, CellTiter-Glo (AID 1508586;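 active = mean z-score across replicates of 1.96 or higher in either the MELAS or the Rieske mutant cell line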;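 note: z relative to plate mean and SD of compound and empty wells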).
Assay [13] in a line: modifiers of HSF1 nuclear foci, imaging, Selleck Cancer Library (AID 1347162; in the data active = plate-normalised HSF1 focus index below about 0.46). The conditions noted are these: human cells, at 10 µM; SSMD: measured here: HSF1 foci SSMD mean; cell count: measured here: cell number; plate-normalised HSF1 focus index: stronger effect = lower value.
The mark [14] stands for this setting: stronger effect = lower value, cell number ratio, induced over uninduced.
Where [15] appears, read: measured here: relative caspase fold change +Dox/-Dox.
Where [16] appears, read: measured here: total cells with miR-34 induction, stronger effect = lower value.
The mark [17] stands for this setting: measured here: total cells without miR-34 induction.
Setting [18] is: MELAS cybrid survival, CellTiter-Glo 48 h, stronger effect = higher value.
Where [19] appears, read: Rieske KO mouse fibroblast survival, CellTiter-Glo 72 h.

In the case of `C=CC(=O)N1CCC[C@@H](n2nc(-c3ccc(Oc4ccccc4)cc3)c3c(N)ncnc32)C1`, the half-maximal activity concentration (AC50) in assay [1] was 5.9 µM (active); in assay [2], 18.7 µM (active); in assay [3], 23.5 µM (active); in assay [4], 5.26 µM (active); in assay [5], 20.9 µM (active); in assay [6] it was 9.34 µM (active). In addition, the concentration at half-maximal activity (AC50) in [7] and in [8] was 16.6 µM (active) each time. The compound was called inactive in assay [9]. Besides, the viability was 99.2% (active) in assay [10] (at 0.000305 µM, OCI-C5x cells, with rucaparib 10 µM, 100% = cells with rucaparib alone); 119% (inactive) in assay [10] (at 0.000305 µM, OCI-C5x cells, without rucaparib); 88.6% (active) in [10] (at 0.000305 µM, OCI-P5x cells, with rucaparib 20 µM, 100% = cells with rucaparib alone); 94.3% (active) in [10] (at 0.000305 µM, OCI-P5x cells, without rucaparib); 108% (inactive) in assay [10] (at 0.00122 µM, OCI-C5x cells, with rucaparib 10 µM, 100% = cells with rucaparib alone); 118% (inactive) in [10] (at 0.00122 µM, OCI-C5x cells, without rucaparib). Moreover, the viability in assay [10] (at 0.00122 µM, OCI-P5x cells, with rucaparib 20 µM, 100% = cells with rucaparib alone) is 77.7% (active); in [10] (at 0.00122 µM, OCI-P5x cells, without rucaparib), 48.3% (active); in assay [10] (at 0.00488 µM, OCI-C5x cells, with rucaparib 10 µM, 100% = cells with rucaparib alone), 106% (inactive); in assay [10] (at 0.00488 µM, OCI-C5x cells, without rucaparib), 108% (inactive); in assay [10] (at 0.00488 µM, OCI-P5x cells, with rucaparib 20 µM, 100% = cells with rucaparib alone), 95.6% (active); in assay [10] (at 0.00488 µM, OCI-P5x cells, without rucaparib), 103% (inactive). Further, the viability was 112% (inactive) in [10] (at 0.0195 µM, OCI-C5x cells, with rucaparib 10 µM, 100% = cells with rucaparib alone); 112% (inactive) in assay [10] (at 0.0195 µM, OCI-C5x cells, without rucaparib); 93.8% (active) in [10] (at 0.0195 µM, OCI-P5x cells, with rucaparib 20 µM, 100% = cells with rucaparib alone); 103% (inactive) in assay [10] (at 0.0195 µM, OCI-P5x cells, without rucaparib); 114% (inactive) in assay [10] (at 0.0781 µM, OCI-C5x cells, with rucaparib 10 µM, 100% = cells with rucaparib alone); 111% (inactive) in [10] (at 0.0781 µM, OCI-C5x cells, without rucaparib). Moreover, the viability in [10] (at 0.0781 µM, OCI-P5x cells, with rucaparib 20 µM, 100% = cells with rucaparib alone) is 86.9% (active); in assay [10] (at 0.0781 µM, OCI-P5x cells, without rucaparib), 100% (inactive); in assay [10] (at 0.313 µM, OCI-C5x cells, with rucaparib 10 µM, 100% = cells with rucaparib alone) it was 112% (inactive); in assay [10] (at 0.313 µM, OCI-C5x cells, without rucaparib), 120% (inactive); in assay [10] (at 0.313 µM, OCI-P5x cells, with rucaparib 20 µM, 100% = cells with rucaparib alone), 86.1% (active); in [10] (at 0.313 µM, OCI-P5x cells, without rucaparib), 91.8% (active). For the same compound, the viability is 108% (inactive) in [10] (at 1.25 µM, OCI-C5x cells, with rucaparib 10 µM, 100% = cells with rucaparib alone); 125% (inactive) in assay [10] (at 1.25 µM, OCI-C5x cells, without rucaparib); 92.3% (active) in assay [10] (at 1.25 µM, OCI-P5x cells, with rucaparib 20 µM, 100% = cells with rucaparib alone); 93.7% (active) in assay [10] (at 1.25 µM, OCI-P5x cells, without rucaparib); 113% (inactive) in [10] (at 5 µM, OCI-C5x cells, with rucaparib 10 µM, 100% = cells with rucaparib alone); 121% (inactive) in assay [10] (at 5 µM, OCI-C5x cells, without rucaparib). The viability in assay [10] (at 5 µM, OCI-P5x cells, with rucaparib 20 µM, 100% = cells with rucaparib alone) is 57.3% (active); in [10] (at 5 µM, OCI-P5x cells, without rucaparib), 88.7% (active).

Consider `COc1ccc(C2(C#N)CCC(C(=O)O)CC2)cc1OC1CCCC1` (stereo not given), for which the outcome in assay [1], in assay [2], in [3], in [4], in assay [5] and in assay [6] was inactive. Also, the outcome in [7] was inactive. The fold change was 0.931 (inactive) in [11] (setting [14]) and 0.847 in assay [11] (setting [15]). Also, the figures for the cell count in assay [11] (setting [16]) and in assay [11] (setting [17]) were 7550 and 8110, respectively. The z-score is -0.364 (inactive) in [12] (setting [18]) and 0.0886 in assay [12] (setting [19]).

`Cc1ccc(C(N)=O)cc1Nc1nccc(-c2cn(C(C)C)c3cnccc23)n1`: the half-maximal activity concentration (AC50) is 9.34 µM (active) in assay [1]; 18.7 µM (active) in assay [2]; 9.35 µM (active) in assay [3]; 8.33 µM (active) in assay [4]; 11.8 µM (active) in assay [5]; 7.42 µM (active) in [6]. Moreover, the concentration at half-maximal activity (AC50) in [7] is 13.2 µM (active). Also, in assay [9], the IC50 is 11.8 µM (active).

Take `NC(=O)Nc1cc(-c2ccc(CN3CCOCC3)cc2)sc1C(N)=O`: the concentration at half-maximal activity (AC50) in assay [1] is 1.32 µM (active); in [2] it was 18.7 µM (active); in [3] it was 20.9 µM (active); in assay [4], 16.6 µM (active); in assay [5], 13.2 µM (active); in [6], 0.934 µM (active). The AC50 in assay [8] is 5.25 µM (active). For the same compound, in [9], the half-maximal inhibitory concentration (IC50) is 2.95 µM (active).

Turning to `CCCCCCCN(CC)CCCC(O)c1ccc(NS(C)(=O)=O)cc1` (stereo not given), the compound was called inactive in assay [1], in [2], in assay [3], in assay [4], in assay [5] and in assay [6]. In addition, the outcome in assay [7] and in assay [8] was inactive. Further, the fold change is 0.916 (inactive) in [11] (setting [14]) and 0.577 in assay [11] (setting [15]). Also, the cell count was 7740 in assay [11] (setting [16]) and 8450 in assay [11] (setting [17]). Further, the z-score is -0.187 (inactive) and 0.657 (inactive) in assay [12] (setting [18]); 0.0673 and -0.0365 in assay [12] (setting [19]).

On to `CN(C)C[C@@H]1CCn2cc(c3ccccc32)C2=C(C(=O)NC2=O)c2cn(c3ccccc23)CCO1`, for which the half-maximal activity concentration (AC50) was 26.3 µM (active) in assay [1]; 16.6 µM (active) in assay [2]; 29.6 µM (active) in [3]; 16.6 µM (active) in assay [4]; 9.34 µM (active) in assay [5]; 18.6 µM (active) in [6]. The AC50 in assay [7] was 13.2 µM (active); in [8], 7.42 µM (active). The same compound had an SSMD in [13] of 3.92. Also, the cell count in assay [13] was 6860. In addition, the plate-normalised HSF1 focus index in assay [13] was 1.24 (inactive).
